Where “and” joins values, the source holds several entries; their conditions need not be identical. Equal entries are not always repeated. Values without a mark were called inactive. Records with an inconclusive call do not appear. A call without a number means that no potency is given here. Calls of active or inactive are those of the source. Unless noted, calls follow the shape of the dose curve; as a rule, active = well fitted curve in the direction sought with a large enough effect; inconclusive = small, poorly fitted or top-dose-only effect, or another doubt; inactive = no such curve, though single readings can be large; an effect the other way counts as inactive or inconclusive.
How the values were obtained:
[1] = Cell Viability - HUV-EC-C (AID 542); also: nearly all actives have a fitted effect of over 35% in size
How it was run: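 HUV-EC-C human vascular endothelial cells, 1000/well, exposed to compound for 40 hr at 37 °C in complete medium. Intracellular ATP was read by CellTiter-Glo luminescence. AC50 came from Hill-equation fits of concentration-response data.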

[2] = Cell Viability - H-4-II-E (AID 543); also: nearly all actives have a fitted effect of over 35% in size
How it was run: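 Rat hepatoma H-4-II-E cells, 1500 per well, treated 40 h at 37 °C in complete medium. Cellular ATP read by CellTiter-Glo luminescence; AC50 from Hill fits of concentration-response.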

[3] = Cellular Toxicity (caspase-3) BJ (AID 658)
How it was run: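 Readout: Caspase-Glo 3/7 luminescence increase in BJ cells after 16 hr treatment at 37 °C. Staurosporine and tamoxifen served as positive controls; AC50 values came from Hill modelling of data normalized to DMSO and 10 uM staurosporine.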

[4] = Cellular Toxicity (caspase-3) SK-N-SH (AID 661)
How it was run: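 Human SK-N-SH neuroblastoma cells, 1500/well, were exposed to compounds for 16 hours at 37 °C. Caspase-Glo 3/7 luminescence was normalized to DMSO (basal) and 10 uM staurosporine (100%), and AC50 came from a Hill fit.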

[5] = Cellular Toxicity (caspase-3) N2a (AID 665);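 also: compound exposure lasted 16 h at 37 °C before readout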
How it was run: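 Mouse N2a neuroblastoma cells, 1500 per well, treated 16 h at 37 °C in complete medium; caspase-3/7 activity by Caspase-Glo luminescence after 1 h. Normalized to DMSO and 10 uM staurosporine; AC50 from Hill fits.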

[6] = Cellular Toxicity (caspase-3) NIH 3T3 (AID 666);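 also: caspase signal read after 16 h compound exposure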; also: potency is read from the fitted curve at half-maximal effect
How it was run: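 Mouse NIH 3T3 fibroblasts (1000/well) treated 16 h at 37 C; caspase-3/7 activity measured by Caspase-Glo 3/7 luminescence after 20 min. Normalized to DMSO and 100 uM tamoxifen; AC50 from Hill fits.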

[7] = Cellular Toxicity (caspase-3) Renal Proximal Tubule (AID 667);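 also: cells exposed to compound for 16 hours at 37 °C before detection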
How it was run: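 Primary rat proximal tubule cells, 1000/well, 5 h plating at 37 °C, then compound 16 h at 37 °C. Caspase-Glo 3/7 reagent, 1 h RT, luminescence. Normalized to DMSO (basal) and 10 uM staurosporine (100%); Hill-fit AC50.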

[8] = Cell Viability - LYMP2-023 (AID 975);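 also: cellular ATP measured by luciferase luminescence as viability proxy; series mostly up to about 92 µM; nearly all actives have a fitted effect of over 55% in size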
How it was run: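 LYMP2-023 human lymphoblastoid cells, 2500/well, preincubated 5 hr at 37 C, then compound-treated 24 hr at 37 C in complete medium. CellTiter-Glo luminescence (ATP) after 30 min at room temperature; AC50 from Hill-equation fits; tetraoctylammonium bromide positive control.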

[9] = Cell Viability - LYMP2-006 (AID 978); also: series mostly up to about 92 µM; nearly all actives have a fitted effect of over 60% in size
How it was run: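 Human lymphoblastoid cells, 2500 per well, were preincubated 5 hr at 37 C, then exposed to compounds for 24 hr at 37 C in complete medium. Viability was read as intracellular ATP by CellTiter-Glo luminescence; AC50 from Hill-equation fits of qHTS concentration-response data.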

[10] = Cell Viability - LYMP2-007 (AID 979);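 also: cells exposed to compound for 24 h before reading; nearly all actives have a fitted effect of over 60% in size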
How it was run: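 Human lymphoblastoid LYMP2-007 cells (2500/well) preincubated 5 h at 37 C, then treated 24 h at 37 C in complete medium. Viability by CellTiter-Glo ATP luminescence after 30 min at room temperature; AC50 from Hill fits.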

[11] = Cell Viability - LYMP2-008 (AID 980); also: nearly all actives have a fitted effect of over 60% in size
How it was run: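 LYMP2-008 lymphoblastoid cells (2500/well) plated 5 h, then treated 24 h at 37 C in complete medium. Viability read as intracellular ATP by CellTiter-Glo luminescence after 30 min at room temperature; AC50 from Hill fits.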

[12] = Cell Viability - LYMP2-014 (AID 983); also: series mostly up to about 92 µM; nearly all actives have a fitted effect of over 50% in size
How it was run: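 LYMP2-014 human lymphoblastoid cells, 2500/well, treated 24 h at 37 C in complete medium; viability by CellTiter-Glo ATP luminescence after 30 min at room temperature. AC50 from Hill fits of qHTS concentration-response; tetraoctylammonium bromide positive control.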

[13] = biological target: Peroxisome proliferator-activated receptor gamma (Homo sapiens) (UniProt P37231); assay: qHTS assay for small molecule agonists of peroxisome proliferator-activated receptor gamma signaling (AID 588536; active = well fitted curve in the direction sought with a large enough effect in the signal ratio, with a control signal flat, not every such curve was filed as active; the % refers to the signal ratio)
Chain of Peroxisome proliferator-activated receptor gamma (Homo sapiens) (P37231 whole entry, looked up): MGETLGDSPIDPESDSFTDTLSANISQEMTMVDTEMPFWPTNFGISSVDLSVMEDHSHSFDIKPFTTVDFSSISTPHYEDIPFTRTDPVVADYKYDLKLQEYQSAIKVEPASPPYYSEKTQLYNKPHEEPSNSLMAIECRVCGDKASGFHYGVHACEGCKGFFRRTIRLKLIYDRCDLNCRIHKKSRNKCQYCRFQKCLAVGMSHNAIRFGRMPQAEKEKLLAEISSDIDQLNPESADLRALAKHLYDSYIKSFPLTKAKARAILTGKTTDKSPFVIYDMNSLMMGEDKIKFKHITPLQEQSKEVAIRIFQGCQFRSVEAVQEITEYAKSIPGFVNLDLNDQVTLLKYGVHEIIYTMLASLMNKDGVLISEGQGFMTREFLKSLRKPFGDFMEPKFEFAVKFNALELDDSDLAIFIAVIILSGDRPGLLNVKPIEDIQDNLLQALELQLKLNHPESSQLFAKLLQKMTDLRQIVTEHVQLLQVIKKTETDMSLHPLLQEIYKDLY
How it was run: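 Ratiometric blue/green fluorescence (405 nm excitation; 460 and 530 nm emission) from CCF4-loaded HEK293 reporter cells serves as signal. Exposure to test compounds lasts 16 h at 37 C in medium containing 1% charcoal/dextran-treated serum.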

[14] = biological target: Voltage-gated inwardly rectifying potassium channel KCNH2 (Homo sapiens) (UniProt Q12809); assay: qHTS Assay for Small Molecule Inhibitors of the Human hERG Channel Activity (AID 588834);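 also: top concentration of the series differs between compounds; lower thallium flux fluorescence means stronger hERG block; nearly all actives have a fitted effect of over 50% in size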
Chain of Voltage-gated inwardly rectifying potassium channel KCNH2 (Homo sapiens) (Q12809 whole entry, looked up): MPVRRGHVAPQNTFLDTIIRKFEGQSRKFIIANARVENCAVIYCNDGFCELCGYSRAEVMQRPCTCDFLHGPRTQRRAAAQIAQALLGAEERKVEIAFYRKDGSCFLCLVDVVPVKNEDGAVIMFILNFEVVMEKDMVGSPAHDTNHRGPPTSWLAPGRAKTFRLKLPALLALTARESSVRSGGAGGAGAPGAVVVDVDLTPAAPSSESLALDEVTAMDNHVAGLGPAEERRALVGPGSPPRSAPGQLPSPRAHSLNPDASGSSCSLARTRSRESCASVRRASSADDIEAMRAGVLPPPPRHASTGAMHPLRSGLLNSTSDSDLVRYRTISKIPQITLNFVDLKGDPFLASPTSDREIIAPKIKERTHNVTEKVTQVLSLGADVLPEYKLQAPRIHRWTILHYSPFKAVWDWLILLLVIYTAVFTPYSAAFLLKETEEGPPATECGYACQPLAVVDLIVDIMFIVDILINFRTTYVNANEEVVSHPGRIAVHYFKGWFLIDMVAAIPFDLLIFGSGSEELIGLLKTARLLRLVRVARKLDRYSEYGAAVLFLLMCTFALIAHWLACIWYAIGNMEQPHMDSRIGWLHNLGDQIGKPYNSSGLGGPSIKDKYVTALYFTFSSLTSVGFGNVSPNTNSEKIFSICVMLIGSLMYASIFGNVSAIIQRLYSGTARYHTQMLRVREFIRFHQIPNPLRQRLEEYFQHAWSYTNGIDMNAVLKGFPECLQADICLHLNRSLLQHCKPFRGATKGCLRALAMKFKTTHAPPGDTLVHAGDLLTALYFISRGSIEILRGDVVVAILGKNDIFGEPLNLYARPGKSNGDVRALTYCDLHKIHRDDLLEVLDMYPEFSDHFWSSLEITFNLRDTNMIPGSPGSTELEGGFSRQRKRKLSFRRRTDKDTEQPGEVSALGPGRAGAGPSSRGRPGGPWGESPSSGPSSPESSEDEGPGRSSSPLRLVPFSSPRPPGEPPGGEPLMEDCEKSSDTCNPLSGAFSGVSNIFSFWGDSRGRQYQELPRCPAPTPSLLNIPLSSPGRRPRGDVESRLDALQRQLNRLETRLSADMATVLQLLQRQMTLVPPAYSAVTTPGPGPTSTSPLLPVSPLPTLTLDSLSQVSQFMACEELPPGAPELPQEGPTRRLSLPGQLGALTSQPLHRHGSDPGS
How it was run: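 U2OS cells transduced with hERG via BacMam (MOI ~100), plated 2000/well, loaded with FluxOR thallium dye, compound ~10 min, then stimulation buffer; fluorescence decrease read kinetically; AC50 from Hill fits.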

[15] = qHTS assay for cell viability of HEK293 cells (AID 743288); settings: ATP luminescence (CellTiter-Glo), 18 h, hits give low values; also: nearly all actives have a fitted effect of over 50% in size
How it was run: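 Parental HEK293 cells were seeded at 2,000 cells/well, rested at least 5 h at 37 C, then exposed to compounds in DMSO for 18 h at 37 C. Viability was read as ATP-dependent luciferase luminescence after 30 min at room temperature.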

[16] = biological target: Nuclear receptor subfamily 1 group I member 2 (Rattus norvegicus) (UniProt Q9R1A7); assay: qHTS assay for small molecule activators of the rat pregnane X receptor (rPXR) signaling pathway (AID 651751; call rule not given here); settings: rPXR reporter cells, luciferase (One-Glo), 24 h
Chain of Nuclear receptor subfamily 1 group I member 2 (Rattus norvegicus) (Q9R1A7 whole entry, looked up): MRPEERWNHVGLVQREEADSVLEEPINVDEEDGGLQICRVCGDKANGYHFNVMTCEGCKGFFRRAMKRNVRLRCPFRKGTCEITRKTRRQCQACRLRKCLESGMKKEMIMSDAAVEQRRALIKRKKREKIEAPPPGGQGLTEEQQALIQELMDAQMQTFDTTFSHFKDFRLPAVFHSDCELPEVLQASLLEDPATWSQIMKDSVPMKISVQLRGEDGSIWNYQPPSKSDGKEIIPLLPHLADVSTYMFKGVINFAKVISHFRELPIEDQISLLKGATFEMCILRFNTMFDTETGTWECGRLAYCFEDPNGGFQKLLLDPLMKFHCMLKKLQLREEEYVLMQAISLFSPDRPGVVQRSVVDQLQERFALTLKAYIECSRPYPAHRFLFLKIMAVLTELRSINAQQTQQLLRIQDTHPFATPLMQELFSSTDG

[17] = Cell Viability - Mesenchymal (AID 546);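 also: cells exposed to compound for 40 hours before reading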
How it was run: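 AC50 values reflect the drop in intracellular ATP in a human kidney mesenchymal line derived from normal glomeruli. Treatment lasts 40 hr at 37 °C in complete medium, and the signal comes from CellTiter-Glo luminescence.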

[18] = Cellular Toxicity (caspase-3) H-4-II-E (AID 663); settings: Potency: caspase-3 activation;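 also: cells exposed to compound for 16 hr before readout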
How it was run: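 Apoptosis induction is scored as increased luminescence from caspase 3/7 substrate cleavage in rat hepatoma H-4-II-E cells exposed to compound for 16 hr. Activity is scaled between DMSO and 100 uM tamoxifen.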

[19] = Cell Viability - LYMP2-019 (AID 973); also: nearly all actives have a fitted effect of over 55% in size
How it was run: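 Human lymphoblastoid LYMP2-019 cells (2500/well) preincubated 5 h at 37 C, then treated 24 h at 37 C in complete medium. Viability by CellTiter-Glo ATP luminescence after 30 min at room temperature; AC50 from Hill fits.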

[20] = Cell Viability - LYMP2-020 (AID 986); also: series mostly up to about 92 µM; nearly all actives have a fitted effect of over 55% in size
How it was run: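 Human lymphoblastoid LYMP2-020 cells (2500/well) preincubated 5 h at 37 C, then treated 24 h at 37 C. Viability measured as intracellular ATP by CellTiter-Glo luminescence after 30 min at room temperature; AC50 from Hill fits.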

Structure (SMILES)	Potency [1]	Potency [2]	outcome [3]	Potency [4]	outcome [5]	Potency [6]	outcome [7]	Potency [8]	Potency [9]	Potency [10]	Potency [11]	Potency [12]	outcome [13]	Potency [14]	max response [15]	max response [16]	Potency [17]	Potency [18]	Potency [19]	Potency [20]
CCOC(=O)CC(SP(=O)(OC)OC)C(=O)OCC (stereo unspecified)	inactive	inactive	inactive	inactive	inactive	inactive	inactive	inactive	inactive	inactive	inactive	inactive	inactive	inactive	-12.5% and -3.42%	-7.84% and -3.31%	–	–	–	–
Brc1ccc(Oc2ccc(Br)cc2Br)c(Br)c1	inactive	inactive	inactive	inactive	inactive	inactive	inactive	inactive	inactive	inactive	inactive	inactive	–	–	–	–	inactive	inactive	inactive	inactive
N#CC(O)c1ccccc1 (stereo unspecified)	–	inactive	inactive	inactive	inactive	inactive	inactive	inactive	inactive	–	inactive	–	–	inactive	2.16%	0.679%	inactive	inactive	inactive	inactive
Cc1cccc(C)c1N	–	inactive	inactive	–	–	inactive	inactive	–	inactive	inactive	–	inactive	inactive	–	–	0.51%	inactive	inactive	inactive	inactive
Cl/C=C/CCl	inactive	inactive	inactive	inactive	inactive	–	–	inactive	inactive	–	inactive	–	inactive	inactive	2.26%	-4.52%	inactive	–	inactive	inactive
C=CC(=O)OCC(C)C	inactive	inactive	inactive	–	–	inactive	inactive	–	inactive	inactive	inactive	inactive	inactive	inactive	2.29%	-2.18%	inactive	inactive	inactive	inactive
CN=C=O	–	inactive	inactive	inactive	inactive	inactive	inactive	inactive	–	inactive	inactive	inactive	–	inactive	3.09%	8.83%	inactive	–	inactive	inactive
O=[N+]([O-])c1c(Cl)c(Cl)c(Cl)c(Cl)c1Cl	inactive	inactive	inactive	–	–	31.6 µM (active)	inactive	inactive	inactive	inactive	inactive	inactive	–	inactive	-12.6% and -27.3%	-3.78% and 1.81%	inactive	inactive	inactive	inactive

From PubChem BioAssay (NCATS)
